KCNQ2 pot: potentiators of rat KCNQ2 potassium channel; AID 2239; 310,000 compounds, 0.54% hits; B-score at 10 µM; O88943; CHO-K1 KCNQ2, FluxOR thallium flux fluorescence; active compounds read high;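 active = fluorescence ratio B-score at least 3 SD of library B-scores, with initial fluorescence B-score within 3 of them, cut at about 5.3 in these data; same plate scores as AID 2156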;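 note: B-score of peak minus minimum over baseline fluorescence ratio after K+ and Tl+ stimulus; positive B-score means potentiation of KCNQ2 with more thallium influx and brighter signal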
Target sequence (O88943 whole entry, looked up): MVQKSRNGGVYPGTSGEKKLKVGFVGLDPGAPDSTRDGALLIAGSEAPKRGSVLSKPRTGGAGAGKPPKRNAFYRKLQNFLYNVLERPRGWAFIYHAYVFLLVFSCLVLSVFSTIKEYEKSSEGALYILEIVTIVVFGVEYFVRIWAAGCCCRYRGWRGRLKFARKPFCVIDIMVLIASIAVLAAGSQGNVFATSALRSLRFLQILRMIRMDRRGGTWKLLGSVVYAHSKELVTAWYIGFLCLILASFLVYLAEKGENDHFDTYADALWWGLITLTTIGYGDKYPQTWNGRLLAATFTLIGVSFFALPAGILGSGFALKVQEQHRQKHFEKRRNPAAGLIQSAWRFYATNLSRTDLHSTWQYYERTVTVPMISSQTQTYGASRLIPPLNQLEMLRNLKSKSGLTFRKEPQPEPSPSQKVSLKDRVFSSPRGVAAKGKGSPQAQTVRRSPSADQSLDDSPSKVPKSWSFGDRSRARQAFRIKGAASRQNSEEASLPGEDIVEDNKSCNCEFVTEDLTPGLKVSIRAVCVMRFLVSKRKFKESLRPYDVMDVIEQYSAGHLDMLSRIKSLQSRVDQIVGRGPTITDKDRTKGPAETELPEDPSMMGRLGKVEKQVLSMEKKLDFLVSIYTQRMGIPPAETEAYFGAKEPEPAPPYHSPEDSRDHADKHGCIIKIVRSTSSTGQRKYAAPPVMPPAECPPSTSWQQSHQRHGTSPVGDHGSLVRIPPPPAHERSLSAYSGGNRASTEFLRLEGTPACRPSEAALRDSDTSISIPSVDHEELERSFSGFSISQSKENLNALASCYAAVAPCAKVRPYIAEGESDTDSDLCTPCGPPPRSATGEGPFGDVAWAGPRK
KCNQ2 block: inhibitors of rat KCNQ2 potassium channel; CHO-K1 KCNQ2, FluxOR thallium flux, 20 min; active compounds read low; B-score at 10 µM; 310,000 compounds, 1.1% hits; AID 2156;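 active = fluorescence ratio B-score at most minus 3 library SDs, with starting brightness B-score within 2 library SDs, cut at about -5.5 in these data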
Kir21 confirm: confirmation of mouse Kir2.1 potassium channel inhibitors; AID 2032; shares compounds with KCNQ2 pot; 2,300 compounds, 41% hits; Tl flux remaining, % of negative control (active compounds read low), % at 10 µM; Kir2.1-expressing cells, FluxOR thallium flux fluorescence; active compounds read low;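 active = Primary-screen hit whose thallium flux fell at least 3 control SD below untreated wells in both duplicates, with normal baseline fluorescence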
HEK293 Tl flux: parental HEK293 activity in Kir2.1 inhibitor counter-screen. shares compounds with KCNQ2 pot. parental HEK293 cells, FluxOR thallium flux fluorescence; 0% = unstimulated blank wells. FluxOR signal as % of negative control (100 = no effect), % at 10 µM. 2,300 compounds, 19% hits;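 active = dye signal at least 3 control SD above or below untreated wells in both duplicates, raw fluorescence within 3, either direction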;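 note: percent is based on the flux ratio of peak minus minimum fluorescence over baseline F0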
CHO-K1 ctr: counter-screen for KCNQ2 potentiators: effect in parental CHO-K1 cells; shares compounds with KCNQ2 pot; 1,200 compounds, 43% hits; FluxOR thallium flux fluorescence; zero = vehicle mean+3SD, 100% = vehicle-minus-blank window; activity increase over 3SD of controls, % at 10 µM;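 active = signal rise of at least 3 SD above the untreated control mean, in both duplicate wells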;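 note: counter screen of KCNQ2 potentiator hits so any rise reflects channel-independent effects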
KCNQ1 pot spec: human KCNQ1 counter-target activity of KCNQ2 potentiators; shares compounds with KCNQ2 pot; CHO KCNQ1 stable, FluxOR thallium flux fluorescence; beyond 3SD, as % of vehicle-control signal; activation over 3SD threshold, % at 10 µM; 1,200 compounds, 28% hits; AID 2283;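 active = fluorescence ratio rise of at least 3 SD of vehicle wells above their mean, in both replicate wells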
KCNQ2 pot confirm: rat KCNQ2 channel potentiator confirmation. shares compounds with KCNQ2 pot. CHO-KCNQ2 cells, FluxOR thallium flux fluorescence. potentiation, less the hit threshold, % at 10 µM. 1,200 compounds, 68% hits;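 active = fluorescence ratio rising 3 SD or more over the vehicle control mean in both replicates, plus primary screen hit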;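 note: peak minus minimum thallium fluorescence divided by baseline after K/Tl stimulus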
Kir21 spec: tests whether KCNQ2 potentiators also affect mouse Kir2.1 | AID 2345 | 1,200 compounds, 2% hits | HEK293 Kir2.1, FluxOR thallium flux fluorescence | activity over 3SD threshold, % at 10 µM | shares compounds with KCNQ2 pot;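 active = fluorescence ratio rise of at least 3 SD above the vehicle-control mean, seen in both replicates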
KCNQ2 W236L MoA: potentiates the retigabine-insensitive rat KCNQ2 W236L mutant channel; 940 compounds, 10% hits; shares compounds with KCNQ2 pot; CHO KCNQ2-W236L, automated patch clamp current; current increase over 3SD of negative controls (%), active compounds read high, % at 25 µM;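 active = current increase at least 3 SD of the untreated controls above them in both duplicate recordings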
A number is an active result; 0 = inactive; - = no result shown. An excerpt weighted towards active compounds, which were near 1.6% of everything screened.

SMILES	KCNQ2 pot	KCNQ2 block	Kir21 confirm	HEK293 Tl flux	CHO-K1 ctr	KCNQ1 pot spec	KCNQ2 pot confirm	Kir21 spec	others
CCOC(=O)c1sc2ncnc(NCC(c3cccs3)N(C)C)c2c1C (centres undefined)	7.7	0	0	252%	0	0.2	32	0	KCNQ2 W236L MoA=0
COc1ccc(CCN2C(=S)N(C)C(=O)C2CC(=O)Nc2ccc(F)cc2)cc1 (centres undefined)	-	0	-	-	-	-	-	-
CCOc1ccc2nc(Cl)c(C3CC(c4ccccc4)=NN3C(=O)c3ccco3)cc2c1 (centres undefined)	0	0	-	-	-	-	-	-
Oc1c(Cl)cc(Cl)cc1/C=N/c1nccs1	9.07	0	0	0	0	126.5	34.0	0	KCNQ2 W236L MoA=13.9%
NC(N)=N/N=C/c1ccc(OCc2ccccc2)cc1	0	-6.8	16%	0	-	-	-	-
CC1(c2ccccc2)CC(C)(C)N2C(=O)/C(=C3\SC(=S)NC3=O)c3cccc1c32 (centres undefined)	32.5	0	0	0	0	0	4.3	0	KCNQ2 W236L MoA=0
Cc1ccc(C(C)NC(=O)c2cccs2)cc1 (centres undefined)	0	0	-	-	-	-	-	-
c1ccc(CCNCCCOc2cccc3ccccc23)cc1	-	0	14%	0	-	-	-	-
S=c1[nH]cnc2sc(-c3ccccc3)cc12	24	0	0	0	0	0	70.5	0	KCNQ2 W236L MoA=0
COc1ccc(OC)c(CC(NC(C)=O)C(=O)NC2CCN(S(=O)(=O)c3ccc(NC(C)=O)cc3)CC2)c1 (centres undefined)	0	0	-	-	-	-	-	-
Cc1ccc(NC(=O)C(Cc2ccccc2)n2cccc2)cc1 (centres undefined)	-	0	-	-	-	-	-	-
Cc1ccc(-n2nnnc2-c2ccccc2)cc1	-	0	-	-	-	-	-	-
O=C(COC(=O)c1ccc(S(=O)(=O)NCc2ccco2)cc1)Nc1ccc(Cl)cn1	-	0	-	-	-	-	-	-
Cc1noc(C)c1COC(=O)c1cccnc1Cl	-	0	-	-	-	-	-	-
CC(=O)Nc1ccc(/C(C)=N/Nc2nc(N3CCOCC3)nc(N3CCOCC3)n2)cc1	-	0	-	-	-	-	-	-
O=C(OCC(=O)N(CCc1ccccc1)Cc1ccccc1)c1cccc(O)c1	-	0	-	-	-	-	-	-
COC(=O)C1=C(C)N(Cc2ccccc2)C(=NCc2ccccc2)N[C@H]1c1cccc(F)c1	-	0	19%	0	-	-	-	-
Fc1ccccc1CNCc1ccc2c(c1)OCO2	0	0	-	-	-	-	-	-
CCOC(=O)C1CCN(Cc2cccc(Oc3ccccc3)c2)CC1	-	0	27%	0	-	-	-	-
Cc1ccc(SCc2c(C#N)c3ccccc3n2C)cc1	-	0	0	0	-	-	-	-
COc1ccc(Nc2ccc(Cl)nn2)cc1	0	0	-	-	-	-	-	-
O=C(O)c1cccc(-n2nnnc2SCc2ccccn2)c1	-	0	-	-	-	-	-	-
CC#CCN1C(=O)N[C@@H](c2ccccc2)C(C(=O)OC)=C1C	0	0	-	-	-	-	-	-
O=C(NNC(=S)Nc1ccccc1C(F)(F)F)c1ccc(Br)o1	0	0	-	-	-	-	-	-
O=C(Nc1ccc(F)cc1)Nc1ccccc1N1CCCCC1	0	0	-	-	-	-	-	-
SMILES	KCNQ2 pot	KCNQ2 block	Kir21 confirm	HEK293 Tl flux	CHO-K1 ctr	KCNQ1 pot spec	KCNQ2 pot confirm	Kir21 spec	others
Cc1ccc(-c2nc3c(Cl)cc(Cl)cc3c(=O)n2O)cc1	17	0	0	542%	4.1	2.4	102	0.8	KCNQ2 W236L MoA=0
Cc1ccc(/C=C/C(=O)OCC(=O)Nc2cccc(S(=O)(=O)N(C)C)c2)o1	0	0	-	-	-	-	-	-
CCc1nc(SCC(=O)N2CCCCCC2)c2c(=O)n(C)c(=O)n(C)c2n1	5.51	0	0	0	0	5.9	34.7	0	KCNQ2 W236L MoA=0
CSc1cccc(CN2CCCC(C(=O)Nc3cccc(-n4cccn4)c3)C2)c1 (centres undefined)	-	0	-	-	-	-	-	-
CCn1nc(C(=O)Nc2ccc3nc(C)sc3c2)c2ccccc2c1=O	0	0	-	-	-	-	-	-
O=C(Nc1ncc(Br)s1)C(Cc1ccccc1)n1cccc1 (centres undefined)	7.3	0	0	188%	0	0	8.5	0	KCNQ2 W236L MoA=0
O=S(=O)(NCc1ccccc1)c1ccc(Br)s1	-	0	-	-	-	-	-	-
COC(=O)c1cc(-c2cccs2)nn1-c1ccccc1	0	0	-	-	-	-	-	-
CC(C)Cn1c(=O)c(C(=O)Nc2ccccc2S(N)(=O)=O)c(O)c2ccccc21	-	0	-	-	-	-	-	-
Cc1ccc(SCC(=O)OCC(=O)N(C)CC(=O)Nc2ccc(F)cc2)cc1C	7.03	0	0	0	10.4	1.0	0	0	KCNQ2 W236L MoA=0
Cc1ccc(NC(=O)CN(C)CC(=O)NC2CCCc3ccccc32)cc1 (centres undefined)	-	0	-	-	-	-	-	-
Cc1ccc(CN(C(=O)c2ccc([N+](=O)[O-])cc2)C2CCS(=O)(=O)C2)o1 (centres undefined)	0	0	-	-	-	-	-	-
O=C(COc1ccccc1CNCc1ccccc1)Nc1ccccc1	-	0	35.0%	0	-	-	-	-
Cc1ccc(/C(N)=N/OC(=O)Cc2ccccc2)cc1	-	0	-	-	-	-	-	-
CCCCN1CCc2c1nc1ccc(Br)cc1c2N	0	0	23.5%	0	-	-	-	-
O=C(NCCCn1ccnc1)Nc1ccc2c(c1)OCO2	-	0	-	-	-	-	-	-
O=C(CCN1CCN(c2ccccc2F)CC1)Nc1cccc(F)c1	0	0	-	-	-	-	-	-
N#Cc1c(N2CCN(C(=O)c3ccccc3)CC2)nc(-c2ccccc2)c2c1CCCC2	-	0	-	-	-	-	-	-
CCOC(=O)Cn1c2ccc(OC)cc2c2nc3ccccc3nc21	-	0	-	-	-	-	-	-
CCC(CC)COC(=O)C(C#N)c1nc2ccccc2nc1N1CCN(CC)CC1 (centres undefined)	-	0	-	-	-	-	-	-
O=C(NNS(=O)(=O)c1cc(Cl)cc(Cl)c1)c1sccc1-n1cccc1	0	0	-	-	-	-	-	-
O=C(CCS(=O)(=O)Cc1ccccc1)Nc1ncc([N+](=O)[O-])s1	-	0	-	-	-	-	-	-
CC(C)(C)c1csc(NC(=O)c2ccc(Cl)s2)n1	0	0	-	-	-	-	-	-
O=C(Nc1ccc(CN2CCS(=O)(=O)CC2)cc1)c1ccc(Cl)cc1	-	0	-	-	-	-	-	-
O=C(CN1c2ccccc2S(=O)(=O)c2ccccc21)NCc1ccc(F)cc1	-	0	-	-	-	-	-	-
SMILES	KCNQ2 pot	KCNQ2 block	Kir21 confirm	HEK293 Tl flux	CHO-K1 ctr	KCNQ1 pot spec	KCNQ2 pot confirm	Kir21 spec	others
CCN(CC)c1ccc(Nc2nc(N3CCOCC3)c3ccccc3n2)cc1	-	0	-	-	-	-	-	-
Cc1cc(C)n(C(=O)c2c([N+](=O)[O-])c(C)nn2C)n1	0	0	-	-	-	-	-	-
Cc1ccc2cc(CCl)c(Cl)nc2c1	-	0	-	-	-	-	-	-
CCN(CC)CCCNc1ccc(-c2nnc(-c3ccc(OCC(C)C)cc3)o2)cn1	0	-7.3	65%	0	-	-	-	-
COc1ccc(-n2c(-c3ccc(Br)cc3)c[n+]3c2CCc2ccccc2-3)cc1	-	0	60%	74%	-	-	-	-
O=C(Nc1sc2c(c1C(=O)O)CCCC2)c1cccc(Cl)c1	5.44	0	0	0	0	0	4.9	0	KCNQ2 W236L MoA=0
CN(c1ccccc1)S(=O)(=O)c1ccc(C(=O)NCc2ccccn2)cc1	-	0	-	-	-	-	-	-
COc1cccc(NC(=O)c2ccc3c(c2)CCN3S(C)(=O)=O)c1	17	0	0	0	2.5	0	0	0

Bioassay records deposited in PubChem BioAssay by Johns Hopkins Ion Channel Center.
